Experimental data published in PubChem BioAssay.
Calls of active or inactive are those of the source. Unless noted, how the calls were made is not given here.

Legend:
[1] = liver-stage malaria parasite load reduction – cell-based, known kinase inhibitor set, luminescence, hepatoma host viability (AID 624392); conditions: Plasmodium liver stage in hepatoma cells, luciferase luminescence, concentration not given here; liver cell % of control: measured here: host liver cell viability; parasite % of control: stronger effect = lower value;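 further: infected cells incubated roughly two days before readout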
[2] = altered dexamethasone sensitivity, NF-kB reporter, cell-based, luciferase, IL-1B stimulus (AID 624486); conditions: IL-1B + dexamethasone, luminescence; percent of negative control (+Dex): actives lie on both sides, concentration not given here; z-score: measured here: IL-1B alone, no Dex;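 on percent of negative control (+Dex): 100% = mean signal of vehicle control wells on the plate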
[3] = C. elegans survival during P. aeruginosa infection – whole organism (AID 651566);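 further: tested at 14 µM; sign flipped so higher z means a lower ratio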; conditions: C. elegans killed by P. aeruginosa, survival ratio
[4] = pro-inflammatory signaling induction in mouse macrophages – cell-based, murine, luminescence (AID 652131); conditions: murine macrophage pro-inflammatory reporter, stronger effect = higher value
[5] = biological target: Cellular tumor antigen p53 (Homo sapiens) (UniProt P04637); assay: GFP-p53 level modulators in HPV16+ cells – imaging, known kinase inhibitor set, EGFP/DsRed ratio (AID 1053116); conditions: GFP-p53 stability, stronger effect = higher value; EGFP object count: measured here: GFP-p53 positive objects count;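 further: cells exposed to compounds for 24 h at 37 °C before reading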
[6] = inducers of IRF3 signaling, differentiated THP-1 – cell-based, PMA-stimulated THP-1, luminescence (AID 1053176); conditions: PMA-differentiated THP-1, IRF3 reporter luminescence; stronger effect = higher value
[7] = MELAS cybrid and Rieske KO viability enhancers – cell-based, MELAS cybrids, Rieske KO mouse fibroblasts, CellTiter-Glo, primary screen (AID 1508586;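 active means mean z-score across replicates of 1.96 or higher in either the MELAS or the Rieske mutant cell line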;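 further: z relative to plate mean and SD of compound and empty wells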); conditions: low glucose
[8] = MELAS cybrid survival, CellTiter-Glo 48 h, stronger effect = higher value
[9] = Rieske KO mouse fibroblast survival, CellTiter-Glo 72 h

Cellular tumor antigen p53 (Homo sapiens), sequence (P04637 whole entry, looked up): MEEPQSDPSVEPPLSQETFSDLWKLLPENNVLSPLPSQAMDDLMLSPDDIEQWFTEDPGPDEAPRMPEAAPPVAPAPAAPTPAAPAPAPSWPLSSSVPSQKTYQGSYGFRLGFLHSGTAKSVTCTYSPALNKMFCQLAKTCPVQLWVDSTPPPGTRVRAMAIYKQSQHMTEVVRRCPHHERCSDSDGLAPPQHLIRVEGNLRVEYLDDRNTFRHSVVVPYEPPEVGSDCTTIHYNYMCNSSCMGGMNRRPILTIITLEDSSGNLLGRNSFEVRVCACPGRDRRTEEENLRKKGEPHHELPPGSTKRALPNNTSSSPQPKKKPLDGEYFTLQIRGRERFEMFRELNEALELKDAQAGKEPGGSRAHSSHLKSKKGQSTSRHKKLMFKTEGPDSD

SMILES | liver cell % of control [1] [%] | parasite % of control [1] | percent of negative control (+Dex) [2] | z-score [2] | z-score [3] | z-score [4] | EGFP object count [5] | EGFP/DsRed ratio [5] | fraction signal [6] | z-score [7, 8] | z-score [7, 9]
CC1=C(C(=O)Nc2ccc3[nH]ncc3c2)C(c2ccc(Cl)c(Cl)c2)CC(=O)N1 (centres undefined) | 100 | 160% (inactive) | 83.5% (inactive) | -1.08 | -0.52 (inactive) | -0.714 (inactive) | 2 | 0.0149 (inactive) | -0.0025 (inactive) | -0.00134 (inactive) | -0.0171
O=C(O[C@H]1CN[C@H](C#Cc2cc3ncnc(Nc4ccc5c(ccn5Cc5cc(F)ccc5F)c4)c3s2)C1)N1CCOCC1 | 93.4 | 75.1% (inactive) | 62% (inactive) | -2.06 | 0.505 (inactive) | 2.01 (inactive) | 3 | 0.0606 (inactive) | -0.0085 (inactive) | -0.816 (inactive) | -0.0743
COc1cc(Nc2ncc3c(C)nc(-c4cccc(C(F)(F)F)c4)n3n2)cc(OC)c1OC | 91.6 | 120% (inactive) | 59.5% (inactive) | -3.31 | 0.325 (inactive) | -0.389 (inactive) | 11 | 0.172 (inactive) | 0.005 (inactive) | 1.04 (inactive) | 0.168
CC1(C)CC(n2cnc(-c3ccc(F)cc3)c2-c2ccnc(N)n2)CC(C)(C)N1 | 79.9 | 131% (inactive) | 110% (inactive) | 1.77 | 0.485 (inactive) | 1.82 (inactive) | 4 | 0.0677 (inactive) | 0.0175 (inactive) | -0.417 (inactive) | 0.00971
CCc1cccc(NC(=O)Nc2ccc(Oc3ccc4nc(NC(=O)OC)[nH]c4c3)cc2)c1 | 93.1 | 128% (inactive) | 106% (inactive) | 0.55 | -0.175 (inactive) | 0.13 (inactive) | 106 | 1.83 (active) | -0.002 (inactive) | -0.411 (inactive) | -0.621
COc1c(C(N)=O)cc(-c2ccc(Cl)cc2)cc1-c1ccc(S(N)(=O)=O)cc1 | 100 | 180% (inactive) | 90.5% (inactive) | 0.135 | -0.43 (inactive) | 0.956 (inactive) | 4 | 0.128 (inactive) | -0.003 (inactive) | 0.239 (inactive) | 0.0436
COc1cc(C)c(NC(=O)CN(C)C)cc1Nc1nc(Nc2cccc(F)c2C(N)=O)c2cc[nH]c2n1 | 63 | 550% (inactive) | 93% (inactive) | -0.195 | -0.165 (inactive) | 5.12 (inactive) | 21 | 0.493 (inactive) | -0.0105 (inactive) | 1.87 (inactive) | -0.0279
COc1ccccc1Nc1ncc(-c2ccccc2)o1 | 121 | 132% (inactive) | 243% (active) | 9.37 | -1.29 (inactive) | 5.36 (inactive) | 8.5 | 0.173 (inactive) | 0.001 (inactive) | 0.853 (inactive) | -0.618
CCc1ccc(Oc2nccc(-c3c(-c4ccc(F)cc4)ncn3C3CCNCC3)n2)cc1 | 78.5 | 140% (inactive) | 104% (inactive) | 0.41 | 0.125 (inactive) | -0.495 (inactive) | 4.5 | 0.0563 (inactive) | -0.0095 (inactive) | -0.158 (inactive) | -0.111
Cc1ccc(O)cc1Nc1ccnc2ccc(S(C)(=O)=O)cc12 | 79.8 | 60.9% (inactive) | 60.5% (inactive) | -3.46 | 0.285 (inactive) | 0.671 (inactive) | 3 | 0.0595 (inactive) | -0.007 (inactive) | -0.116 | 3.87
NS(=O)(=O)c1cccc(NC2CC(c3ccc(F)cc3)NN2)c1 (centres undefined) | 86.1 | 117% (inactive) | 92.5% (inactive) | 0.55 | 0.39 (inactive) | 4.5 (inactive) | 7.5 | 0.474 (inactive) | -0.0055 (inactive) | 1.38 (inactive) | -0.322
CN(c1ccc(NC(=O)Nc2ccc(OC(F)(F)F)cc2)cc1)c1ccnc(Nc2cccc(S(N)(=O)=O)c2)n1 | 58.3 | 13.1% (inactive) | 81.5% (inactive) | -0.645 | 1.04 (inactive) | -1.34 (inactive) | 7.5 | 0.0983 (inactive) | -0.001 (inactive) | -1.15 (inactive) | 0.249
COc1cc2ncn(-c3cc(OCc4ccccc4C(F)(F)F)c(C(C)=O)s3)c2cc1OC | 97.8 | 91.8% (inactive) | 82.5% (inactive) | -0.63 | -0.4 (inactive) | -0.463 (inactive) | 5 | 0.118 (inactive) | 0.002 (inactive) | -0.657 (inactive) | 0.0101
CCS(=O)(=O)c1ccc(OC)c(Nc2ncc(-c3ccccc3Cl)o2)c1 | 160 | 36.8% (inactive) | 74.5% (inactive) | -0.91 | -0.335 (inactive) | -0.503 (inactive) | 4.5 | 0.0626 (inactive) | 0.0065 (inactive) | 1.39 (inactive) | -0.145
Clc1ccc(-c2nn3ncccc3c2-c2ccnc(Nc3ccccc3)n2)cc1 | 149 | 29.7% (inactive) | 84% (inactive) | -0.705 | 0.79 (inactive) | 0.464 (inactive) | 4 | 0.304 (inactive) | -0.004 (inactive) | 0.298 (inactive) | -0.499
CS(=O)(=O)Nc1ccc(-c2cc(-c3ccccc3)cc(C(N)=O)c2N)cc1 | 89.1 | 126% (inactive) | 88% (inactive) | -0.23 | 1.28 (inactive) | -1.08 (inactive) | 2 | 0.102 (inactive) | -0.0055 (inactive) | 0.927 (inactive) | 0.162
N#Cc1c(NC(=O)c2ccc(F)cc2)sc2c1CCCC2 | 159 | 137% (inactive) | 246% (active) | 14.3 | -0.855 (inactive) | 3.47 (inactive) | 6 | 0.0854 (inactive) | -0.006 (inactive) | -0.073 (inactive) | 0.00203
NC(=O)c1cc(-c2ccncc2)cc(-c2ccccc2)c1N | 95.8 | 55.5% (inactive) | 52% (inactive) | -4.61 | -0.845 (inactive) | -1.14 (inactive) | 2.5 | 0.104 (inactive) | 0.0085 (inactive) | -0.817 (inactive) | -0.475
Cc1ccc2c(-c3ccnc(Nc4ccc5c(c4)OCCO5)n3)c(-c3ccc(C(F)(F)F)cc3)nn2n1 | 142 | 33.6% (inactive) | 86% (inactive) | -0.095 | -1.23 (inactive) | 0.821 (inactive) | 1.5 | 0.0121 (inactive) | 0.002 (inactive) | -0.379 (inactive) | 0.474
CCn1c(-c2nonc2N)nc2c(C#CC(C)(C)O)nc(OC[C@H](N)c3ccccc3)cc21 | 91.7 | 78.3% (inactive) | 106% (inactive) | 1.86 | 0.015 (inactive) | -1.25 (inactive) | 7.5 | 0.207 (inactive) | -0.0025 (inactive) | -0.101 (inactive) | 0.135
COC(=O)c1sc(-n2cnc3cc(OC)c(OC)cc32)cc1OCc1ccccc1C(F)(F)F | 103 | 126% (inactive) | 86% (inactive) | 0.12 | 0.885 (inactive) | 0.445 (inactive) | 4.5 | 0.108 (inactive) | -0.003 (inactive) | -0.644 (inactive) | 0.293
Cc1ccc2c(-c3ccnc(Nc4cccc(C(F)(F)F)c4)n3)c(-c3ccccc3)nn2n1 | 84.8 | 47.5% (inactive) | 89.5% (inactive) | -3.32 | -0.495 (inactive) | -1.57 (inactive) | 2.5 | 0.0663 (inactive) | -0.0065 (inactive) | 0.907 (inactive) | -0.257
COc1cc(Nc2nccc(-c3cnn4ncccc34)n2)cc(OC)c1 | 132 | 14.2% (inactive) | 29% (active) | -7.79 | 0.5 (inactive) | -1.96 (inactive) | 2.5 | 0.0482 (inactive) | -0.004 (inactive) | 1.1 (inactive) | 0.69
CCS(=O)(=O)c1ccc(OC)c(Nc2ncc(-c3cccc(OC)c3)o2)c1 | 161 | 16.6% (inactive) | 78.5% (inactive) | -0.275 | 0.285 (inactive) | -0.544 (inactive) | 4.5 | 0.129 (inactive) | 0.002 (inactive) | 1.48 (inactive) | -0.42
Cc1cc(O)cc(C)c1/C=C/c1cncc(C(=O)N(C)C)c1 | 97.7 | 96.9% (inactive) | 106% (inactive) | 0.005 | 0.18 (inactive) | 0.003 (inactive) | 4.5 | 0.177 (inactive) | 0.0095 (inactive) | -0.281 (inactive) | -0.0339
COc1cc2c(cc1Nc1nc(Nc3ccsc3C(N)=O)c3cc[nH]c3n1)N(C(=O)CN(C)C)CCC2(C)C | 67.7 | 290% (inactive) | 91% (inactive) | -0.245 | 0.455 (inactive) | 2.78 (inactive) | 3.5 | 0.0546 (inactive) | 0.001 (inactive) | 0.737 | 2.24
COc1cc(N2CCN(C(C)C)CC2)ccc1Nc1nc(Nc2cccc(F)c2C(=O)O)c2cc[nH]c2n1 | 115 | 124% (inactive) | 100% (inactive) | -0.075 | 1.24 (inactive) | -0.341 (inactive) | 4 | 0.0569 (inactive) | 0.0115 (inactive) | -0.385 (inactive) | -0.236
CCNC(=O)O[C@H]1CN[C@H](C#Cc2cc3ncnc(Nc4ccc(OCc5cccc(F)c5)c(Cl)c4)c3s2)C1 | 105 | 113% (inactive) | 82.5% (inactive) | -0.355 | 1.02 (inactive) | -0.875 (inactive) | 5.5 | 0.233 (inactive) | -0.003 (inactive) | 0.000408 (inactive) | -0.264
Nc1nccc(C#Cc2cncnc2Nc2ccc(OCc3cccc(F)c3)c(Cl)c2)n1 | 107 | 81.2% (inactive) | 83.5% (inactive) | -0.655 | 0.82 (inactive) | -1.19 (inactive) | 313 | 1.99 (active) | -0.0105 (inactive) | -0.936 (inactive) | 0.011
